MITF primary = MITF inhibitors, primary screen, biochemical, AlphaScreen, human; AlphaScreen MITF homodimerization, bead proximity signal; inhibition, % at 2.6 µM; hit rate 0.91% among 650,000; in the data active = inhibition above about 50%;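 note: 0% = vehicle wells with protein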
FBW7 act = FBW7 E3 ligase activators, primary screen, biochemical, AlphaScreen, human; F-box/WD repeat-containing protein 7 (Homo sapiens), Q969H0; AlphaScreen FBW7–phospho-cyclin E peptide binding, activator screen; normalized activity (activation), % at 26.1 µM; hit rate 0.13% among 650,000; AID 1259310, 2017; in the data active = normalized activity above about 1.9%;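 note: purified mutant Fbw7 with reduced substrate affinity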
Target sequence (Q969H0 whole entry, looked up): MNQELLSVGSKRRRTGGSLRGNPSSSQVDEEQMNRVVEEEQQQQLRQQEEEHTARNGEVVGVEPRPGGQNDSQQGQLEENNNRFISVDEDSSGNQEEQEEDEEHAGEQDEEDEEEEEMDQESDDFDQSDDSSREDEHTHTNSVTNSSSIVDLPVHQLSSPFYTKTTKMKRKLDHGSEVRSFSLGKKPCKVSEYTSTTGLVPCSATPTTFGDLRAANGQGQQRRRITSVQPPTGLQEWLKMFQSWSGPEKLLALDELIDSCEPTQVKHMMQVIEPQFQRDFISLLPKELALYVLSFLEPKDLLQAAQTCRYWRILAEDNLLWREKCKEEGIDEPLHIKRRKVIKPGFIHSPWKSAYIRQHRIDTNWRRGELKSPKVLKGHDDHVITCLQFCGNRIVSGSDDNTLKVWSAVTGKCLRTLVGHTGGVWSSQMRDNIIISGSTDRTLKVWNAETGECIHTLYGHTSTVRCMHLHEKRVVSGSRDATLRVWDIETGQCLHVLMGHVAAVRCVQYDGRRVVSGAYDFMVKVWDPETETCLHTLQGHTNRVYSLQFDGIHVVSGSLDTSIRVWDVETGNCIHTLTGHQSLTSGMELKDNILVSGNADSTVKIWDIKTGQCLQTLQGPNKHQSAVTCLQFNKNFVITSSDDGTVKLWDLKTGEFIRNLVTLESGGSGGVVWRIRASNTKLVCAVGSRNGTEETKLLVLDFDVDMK
GPR151 ag = activators of human GPR151, primary screen, cell-based, PathHunter beta-arrestin, luminescence; PathHunter beta-arrestin GPR151 cells; activation, % at 11.2 µM; hit rate 1% among 650,000; in the data active = activation above about 4.9%;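 note: 0% = median of compound wells and 100% = cells with positive control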
TEAD-YAP block = TEAD-YAP interaction inhibition, primary screen, TEAD-YAP interaction inhibitor project, luminescence, HEK-TIYL cells. TEAD-Gal4/YAP UAS-luciferase luminescence. inhibition, % at 9.12 µM. hit rate 1.4% among 640,000. AID 1259422, 2018; in the data active = inhibition above about 32%;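 note: 0% = median of test compound wells and 100% = reference inhibitor wells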
MITF inh conf = MITF inhibitors, retest of hits, confirmation, biochemical, AlphaScreen, triplicate. hit rate 16% among 4,700. inhibition, % at 2.6 µM. AlphaScreen MITF homodimerization, biotin/His-MITF beads. shares compounds with MITF primary;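 active = inhibition above a cutoff derived from the DMSO control wells, cut at about 28% in these data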;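 note: 0% = MITF dimer wells with DMSO only; inhibitors lower the bead chemiluminescence by keeping MITF from dimerizing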
AlphaScreen intf2 = AlphaScreen optical interference compounds, counter-screen for MITF inhibitor project, biochemical, triplicate; hit rate 7.6% among 4,700; LysRS AlphaScreen counterscreen, signal interference; inhibition, % at 2.6 µM; shares compounds with MITF primary;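 active = inhibition above a cutoff derived from the DMSO control wells, cut at about 30% in these data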
An asterisk follows results filed as active; . = not tested or not shown. Sampled rows, rich in hits. Any-hit rate of the full collection: about 3.4%.

SMILES	MITF primary	FBW7 act	GPR151 ag	TEAD-YAP block	MITF inh conf	AlphaScreen intf2
Cc1nnc(C2CCCN(C(=O)c3ccccc3F)C2)s1 (stereo unspecified)	3	0	0	-3	.	.
COc1cccc(CN2CCN(Cc3ccc(C(F)(F)F)cc3)CC2)c1	81*	0	0	-11	7	13
OC(CNNc1c(F)c(F)cc(F)c1F)COc1ccccc1 (stereo unspecified)	58*	0	-2	-7	-1	2
O=C1c2ccccc2C(=O)N1CCCCN(C(=O)c1cc([N+](=O)[O-])ccc1Cl)c1ccc(Cl)cc1	68*	0	0	11	6	11
CCc1ccc(OCCn2ccnc2)cc1	31	0	0	-2	.	.
O=C(Nc1ccc(N2CCOCC2)cc1)c1cnc(NCc2ccc3c(c2)OCO3)s1	0	0	-1	-7	.	.
COc1ccc(C(=O)Nc2ccncc2)cc1[N+](=O)[O-]	-9	0	0	7	.	.
COc1ccccc1COCC(O)CNCCCN1CCOCC1 (stereo unspecified)	62*	0	1	9	2	-1
c1ccc2c(-c3csc(NCC4CCCO4)n3)c[nH]c2c1 (stereo unspecified)	-6	0	0	-10	.	.
Nc1cccc(OCCOCCOc2cccc(N)c2)c1	-12	0	-1	-3	.	.
CC(=O)c1ccc(OCC(O)CN(C)CCC#N)cc1 (stereo unspecified)	66*	0	1	-3	4	4
CCCCc1c(C)c(C#N)c2nc3ccccc3n2c1N1CCC(C)CC1	53*	0	0	-4	13	-7
COc1ccc(C(OCC(O)CNCCN(C)C)c2ccc(OC)cc2)cc1 (stereo unspecified)	67*	1	-1	-2	11	10
COc1ccccc1COCC(O)CNCC1(N2CCCCC2)CCCCC1 (stereo unspecified)	68*	0	2	5	-7	-2
CC(=O)c1cccc(OCCCN2CCCCC2)c1	32	0	1	0	.	.
C=CCNCCOCCOc1ccc(C)cc1Br	60*	0	0	-20	9	12
CCCCc1ncc(CN2CCC3(CCC(CNC(=O)c4ccccc4)O3)CC2)[nH]1 (stereo unspecified)	84*	0	3	-6	0	2
O=[N+]([O-])c1cccc(CN2CCN(C3CC4CCC3C4)CC2)c1 (stereo unspecified)	57*	0	1	4	27	17
O=C(Nc1ccc2c(c1)CN(C(=O)C1CCOC1)CC2)c1ccc(C(F)(F)F)cc1 (stereo unspecified)	6	0	1	10	.	.
c1ccc(CNc2nc(Nc3ccc(N4CCOCC4)cc3)nc3c2ncn3-c2ccsc2)cc1	21	0	3	-10	.	.
COc1cc(CN2CCN(Cc3ccccc3Br)CC2)c([N+](=O)[O-])cc1OC	71*	1	1	-3	22	0
O=C1c2ccccc2C(=O)N1CCN1CCCC2(C1)Nc1ccccc1-n1cccc12 (stereo unspecified)	7	0	0	-4	.	.
C=CCc1cc(C)ccc1OCCN1CCN(C)CC1	57*	0	-1	-11	6	2
O=C(CC1CC2CCC1C2)Nc1ccc(N2CCOCC2)c(Cl)c1 (stereo unspecified)	-3	0	1	-4	.	.
CS(=O)(=O)c1ccc2nc(NC(=O)/C=C/c3cccc([N+](=O)[O-])c3)sc2c1	80*	0	1	1	-9	-6
SMILES	MITF primary	FBW7 act	GPR151 ag	TEAD-YAP block	MITF inh conf	AlphaScreen intf2
CC(=O)Nc1ccc(C(=O)OCC(=O)Nc2cc(C)cc(C)c2)cc1	9	0	1	4	.	.
COc1ccc(-c2c(NC(=O)CN3CCCC(C)C3)oc3ccccc3c2=O)cc1OC (stereo unspecified)	91*	0	0	5	-10	-4
Cc1cc(C(=O)Nc2ccc3c(c2)OCO3)on1	-7	0	0	-27	.	.
CSc1nnc2c(n1)OC(c1cccc(C)n1)Nc1ccccc1-2 (stereo unspecified)	10	0	-1	-13	.	.
COc1ccc(-c2noc(N3CCCC(C(=O)N4CCCc5ccccc54)C3)n2)cc1 (stereo unspecified)	0	0	4	17	.	.
COc1cc2cc3c(N)c(C(=O)NCc4ccco4)sc3nc2cc1OC	25	0	-1	-67	.	.
CS(=O)(=O)c1ccc2c(c1)SC1=NC(C(F)(F)F)(C(F)(F)F)NC(=O)N12	1	0	0	0	.	.
CN1CCCN(C(=O)c2ccccc2Br)CC1	6	0	2	9	.	.
Cc1ccccc1CN1CCN(CC2CC=CCC2)CC1 (stereo unspecified)	68*	0	-2	-9	-3	17
Cc1cc(Cl)cc(C)c1OCCOCCNC(C)C	51*	1	0	1	-7	-6
COc1ccc(S(=O)(=O)Nc2ccccc2SC)cc1C	-6	0	1	-7	.	.
O=C(CNCCOCCO)N1c2ccccc2Sc2ccccc21	74*	0	1	12	6	7
COc1ccc(C(=O)N2CCN(Cc3cc(OC)c(OC)c(OC)c3)CC2)cc1	72*	1	-1	-9	5	-1
COc1cccc(NCc2ccc(O)c3ncccc23)c1	56*	-2	0	92*	93*	92*
Cc1ccc([N+](=O)[O-])cc1NS(=O)(=O)c1cc(C(=O)Nc2ccccc2)ccc1C	2	0	0	0	.	.
N#C/C(=C\c1ccc(OC(=O)c2ccccn2)cc1)C(N)=O	53*	0	-1	10	31*	56*
O=[N+]([O-])c1cccc(CN2CCC(N3CCCCC3)CC2)c1	57*	0	-1	-38	-14	-5
OC(CN1CCOCC1)CN1CCN(Cc2ccc3c(c2)OCO3)CC1 (stereo unspecified)	76*	0	0	-1	7	10
CCCCC[C@H](O)/C=C/[C@H]1C(=O)C[C@H](O)[C@@H]1C/C=C\CCCC(=O)OCC(O)CO (stereo partly specified)	71*	.	1	.	-6	-3
Cc1ccc2c(c1)N(CC(=O)OC(CC(C)C)C(=O)NC1CCCC1)C(=O)CO2 (stereo unspecified)	54*	0	0	3	2	14
Cc1nnc(N/N=C/c2ccc(Br)cc2)[nH]c1=O	9	1	1	6	.	.
CCOc1cc(CN2CCN(Cc3ccc([N+](=O)[O-])cc3)CC2)ccc1OC	68*	0	-1	6	-3	2
O=[N+]([O-])c1ccccc1S(=O)(=O)N1CCN(C2CCCCC2)CC1	51*	0	-1	0	10	17
c1cc(NCc2ccc3c(c2)OCO3)n2ncc(-c3ccoc3)c2n1	-8	0	-1	-5	.	.
CCn1c2ccccc2c2cc(CN3CCN(Cc4ccc(OC)c(Br)c4)CC3)ccc21	60*	-1	0	1	14	19
O=C(NC12CC3CC(CC(C3)C1)C2)c1cc([N+](=O)[O-])ccc1Cl	11	0	-1	20	.	.

Compound activity from PubChem BioAssay.
